Data on one molecule can be found in ChEMBL document CHEMBL2218924, “A broad activity screen in support of a chemogenomic map for kinase signalling research and drug discovery” (Biochem J, 2013).

Test [1] has as its target Tyrosine-protein kinase SYK (Homo sapiens) (UniProt P43405). The following applies: at 10 µM.
Test [2] addresses T1, Mitogen-activated protein kinase kinase kinase 7 (Homo sapiens) (UniProt O43318).
T1 sequence (whole entry): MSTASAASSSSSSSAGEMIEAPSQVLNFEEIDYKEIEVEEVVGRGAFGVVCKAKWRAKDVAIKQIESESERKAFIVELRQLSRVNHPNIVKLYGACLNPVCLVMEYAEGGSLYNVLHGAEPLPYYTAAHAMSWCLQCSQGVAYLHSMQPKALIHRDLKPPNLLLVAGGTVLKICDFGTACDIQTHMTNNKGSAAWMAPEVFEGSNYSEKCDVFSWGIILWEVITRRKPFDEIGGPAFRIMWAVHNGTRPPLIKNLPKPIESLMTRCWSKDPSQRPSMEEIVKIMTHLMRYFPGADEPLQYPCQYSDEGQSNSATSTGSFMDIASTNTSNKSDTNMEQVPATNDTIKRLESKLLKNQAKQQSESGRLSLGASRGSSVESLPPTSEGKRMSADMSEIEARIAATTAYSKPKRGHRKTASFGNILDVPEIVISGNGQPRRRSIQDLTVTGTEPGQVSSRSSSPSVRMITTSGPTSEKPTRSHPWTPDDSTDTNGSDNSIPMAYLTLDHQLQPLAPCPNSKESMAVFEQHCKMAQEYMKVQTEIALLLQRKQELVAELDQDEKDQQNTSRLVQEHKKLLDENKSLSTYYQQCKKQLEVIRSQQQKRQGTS
The following applies: at 1 µM.

For test [3], the target named is T1, Mitogen-activated protein kinase kinase kinase 7 (Homo sapiens). Conditions: at 10 µM.
In test [4] the target is T2, Serine/threonine-protein kinase TAO1 (Homo sapiens) (UniProt Q7L7X3).
T2 sequence (whole entry): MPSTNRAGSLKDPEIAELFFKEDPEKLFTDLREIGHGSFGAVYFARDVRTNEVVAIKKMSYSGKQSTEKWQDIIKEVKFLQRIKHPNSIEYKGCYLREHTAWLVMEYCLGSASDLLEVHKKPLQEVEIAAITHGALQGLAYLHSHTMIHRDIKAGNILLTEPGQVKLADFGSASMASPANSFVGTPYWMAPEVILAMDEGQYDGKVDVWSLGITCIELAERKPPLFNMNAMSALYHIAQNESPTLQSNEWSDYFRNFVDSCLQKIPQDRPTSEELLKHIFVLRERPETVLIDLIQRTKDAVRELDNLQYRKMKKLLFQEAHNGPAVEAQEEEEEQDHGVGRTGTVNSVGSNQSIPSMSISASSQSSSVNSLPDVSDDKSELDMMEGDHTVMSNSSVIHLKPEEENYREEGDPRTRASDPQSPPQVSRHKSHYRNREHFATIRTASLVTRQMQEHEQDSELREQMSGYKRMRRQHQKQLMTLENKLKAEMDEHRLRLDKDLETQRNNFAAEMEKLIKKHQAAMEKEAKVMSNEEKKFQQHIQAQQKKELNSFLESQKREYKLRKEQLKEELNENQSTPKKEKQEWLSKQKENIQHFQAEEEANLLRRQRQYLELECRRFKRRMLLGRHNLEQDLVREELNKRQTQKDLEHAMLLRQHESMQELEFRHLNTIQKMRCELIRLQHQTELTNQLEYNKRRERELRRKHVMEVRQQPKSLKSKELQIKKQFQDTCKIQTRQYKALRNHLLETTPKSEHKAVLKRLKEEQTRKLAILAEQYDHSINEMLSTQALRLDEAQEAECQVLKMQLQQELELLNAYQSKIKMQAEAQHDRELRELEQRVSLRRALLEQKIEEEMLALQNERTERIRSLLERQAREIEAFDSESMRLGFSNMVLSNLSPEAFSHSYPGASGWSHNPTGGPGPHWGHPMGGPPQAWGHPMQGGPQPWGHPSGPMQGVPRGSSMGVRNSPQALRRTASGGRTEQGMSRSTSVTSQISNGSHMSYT
Conditions: at 10 µM.

Test [5] has as its target T3, Serine/threonine-protein kinase TAO2 (Homo sapiens) (UniProt Q9UL54).
T3 sequence (whole entry): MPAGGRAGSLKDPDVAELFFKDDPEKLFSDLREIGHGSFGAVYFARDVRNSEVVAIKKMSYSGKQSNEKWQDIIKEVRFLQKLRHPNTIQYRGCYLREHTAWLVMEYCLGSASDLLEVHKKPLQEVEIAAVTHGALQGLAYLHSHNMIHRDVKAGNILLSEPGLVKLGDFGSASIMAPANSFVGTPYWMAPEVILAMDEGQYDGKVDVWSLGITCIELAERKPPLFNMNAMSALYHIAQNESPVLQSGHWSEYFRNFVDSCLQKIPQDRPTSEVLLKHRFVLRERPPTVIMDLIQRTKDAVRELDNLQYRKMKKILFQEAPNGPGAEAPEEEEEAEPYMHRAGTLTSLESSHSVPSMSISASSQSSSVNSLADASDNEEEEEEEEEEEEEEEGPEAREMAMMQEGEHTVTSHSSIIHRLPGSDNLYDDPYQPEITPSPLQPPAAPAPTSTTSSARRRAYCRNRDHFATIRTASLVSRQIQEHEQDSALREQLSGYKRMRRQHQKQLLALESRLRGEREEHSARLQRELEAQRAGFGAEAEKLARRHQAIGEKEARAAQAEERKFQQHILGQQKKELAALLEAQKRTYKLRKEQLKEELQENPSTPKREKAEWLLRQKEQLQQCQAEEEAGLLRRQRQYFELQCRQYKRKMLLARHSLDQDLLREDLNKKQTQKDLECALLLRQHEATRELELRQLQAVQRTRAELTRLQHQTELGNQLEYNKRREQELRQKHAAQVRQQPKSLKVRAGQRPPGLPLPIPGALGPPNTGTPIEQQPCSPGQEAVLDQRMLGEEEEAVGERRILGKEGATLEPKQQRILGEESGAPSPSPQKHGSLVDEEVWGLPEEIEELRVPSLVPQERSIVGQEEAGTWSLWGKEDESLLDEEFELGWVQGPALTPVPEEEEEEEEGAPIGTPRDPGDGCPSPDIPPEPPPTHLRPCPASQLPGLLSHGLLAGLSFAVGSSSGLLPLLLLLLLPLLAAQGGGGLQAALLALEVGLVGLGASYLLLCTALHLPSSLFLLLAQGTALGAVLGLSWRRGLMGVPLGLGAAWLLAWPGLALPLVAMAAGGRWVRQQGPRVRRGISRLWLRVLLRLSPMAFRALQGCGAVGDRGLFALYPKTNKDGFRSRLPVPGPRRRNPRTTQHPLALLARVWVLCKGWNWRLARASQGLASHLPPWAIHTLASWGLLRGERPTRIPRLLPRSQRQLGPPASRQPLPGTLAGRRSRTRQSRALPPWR
The following applies: at 10 µM.

Test [6] deals with T4, Serine/threonine-protein kinase TAO3 (Homo sapiens) (UniProt Q9H2K8).
T4 sequence (whole entry): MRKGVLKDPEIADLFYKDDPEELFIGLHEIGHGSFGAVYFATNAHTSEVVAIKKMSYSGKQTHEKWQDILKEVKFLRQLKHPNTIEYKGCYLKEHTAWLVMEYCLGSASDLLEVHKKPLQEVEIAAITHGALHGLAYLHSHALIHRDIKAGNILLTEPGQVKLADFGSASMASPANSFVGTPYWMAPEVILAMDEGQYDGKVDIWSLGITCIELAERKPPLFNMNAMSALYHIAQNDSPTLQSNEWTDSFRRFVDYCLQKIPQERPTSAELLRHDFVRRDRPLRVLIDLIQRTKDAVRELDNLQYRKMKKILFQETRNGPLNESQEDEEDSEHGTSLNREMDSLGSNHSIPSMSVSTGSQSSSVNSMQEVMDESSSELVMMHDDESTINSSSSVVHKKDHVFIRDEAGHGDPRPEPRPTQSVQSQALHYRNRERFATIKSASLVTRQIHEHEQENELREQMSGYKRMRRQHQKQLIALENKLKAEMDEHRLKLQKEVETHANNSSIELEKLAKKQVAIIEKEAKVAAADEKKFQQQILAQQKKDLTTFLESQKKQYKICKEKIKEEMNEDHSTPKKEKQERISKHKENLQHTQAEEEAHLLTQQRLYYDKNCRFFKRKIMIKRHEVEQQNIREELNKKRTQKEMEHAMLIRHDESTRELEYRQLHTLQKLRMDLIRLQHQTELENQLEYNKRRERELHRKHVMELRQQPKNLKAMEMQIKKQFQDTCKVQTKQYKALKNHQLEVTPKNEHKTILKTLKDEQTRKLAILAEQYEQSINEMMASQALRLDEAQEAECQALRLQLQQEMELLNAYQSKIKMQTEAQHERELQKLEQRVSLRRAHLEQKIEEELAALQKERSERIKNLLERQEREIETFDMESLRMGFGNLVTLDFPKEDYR
Conditions: at 10 µM.

The target in test [7] is T5, Serine/threonine-protein kinase TBK1 (Homo sapiens) (UniProt Q9UHD2).
T5 sequence (whole entry): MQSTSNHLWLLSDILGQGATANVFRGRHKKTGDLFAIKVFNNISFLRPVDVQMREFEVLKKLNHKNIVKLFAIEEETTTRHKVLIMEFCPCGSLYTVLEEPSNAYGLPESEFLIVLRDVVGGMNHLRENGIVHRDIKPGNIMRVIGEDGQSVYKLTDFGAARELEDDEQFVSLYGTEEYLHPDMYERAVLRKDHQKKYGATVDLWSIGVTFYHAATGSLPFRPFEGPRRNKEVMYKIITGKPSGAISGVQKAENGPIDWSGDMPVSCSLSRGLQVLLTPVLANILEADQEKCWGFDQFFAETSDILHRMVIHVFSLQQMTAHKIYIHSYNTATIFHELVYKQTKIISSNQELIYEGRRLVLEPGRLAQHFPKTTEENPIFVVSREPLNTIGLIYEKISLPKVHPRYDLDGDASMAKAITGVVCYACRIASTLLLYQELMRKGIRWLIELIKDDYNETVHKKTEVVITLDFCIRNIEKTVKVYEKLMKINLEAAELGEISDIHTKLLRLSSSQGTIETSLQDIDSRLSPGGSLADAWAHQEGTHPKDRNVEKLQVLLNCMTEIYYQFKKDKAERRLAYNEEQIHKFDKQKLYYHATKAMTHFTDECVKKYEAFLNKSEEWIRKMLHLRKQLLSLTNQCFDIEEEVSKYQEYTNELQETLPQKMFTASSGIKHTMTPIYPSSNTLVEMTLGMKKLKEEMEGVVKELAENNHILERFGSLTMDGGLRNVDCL
The following applies: at 1 µM.

The target in test [8] is T5, Serine/threonine-protein kinase TBK1 (Homo sapiens). The following applies: at 10 µM.

With `O=C1Nc2ccccc2/C1=C1/Nc2ccccc2/C1=N\OCCC(O)CO` (stereo not drawn), the residual activity stood at 42% in test [1]; 36% in test [2]; 38% in test [3]; 45% in test [4]; 70% in test [5]; 71% in test [6]. Also, the residual activity in test [7] was found to be 9%; in test [8], 1%.
